Test results taken from the supplement of paper PMC10981050.
Several values for one entry are separate records, joined by “and”; a condition that tells them apart may be missing. Equal entries are not always repeated. Structures can show the parent of a compound that is named as a salt.

Experiments:
Assay in all cases: cell viability relative to vehicle control; higher = less cytotoxic
Conditions in all cases: 10 µM
K562 = tested on: K562
How it was run: (§1)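 CRISPR-edited mutant clones and isogenic wild-type clones from four leukaemia lines were screened against Selleck bioactive, kinase and epigenetic probe libraries, with identity-inconsistent compounds excluded. Each compound was acoustically dispensed at a single 10 µM dose into 384-well plates holding 2000 cells in 50 µL medium per well. After 48 h the supernatant was removed and CellTiter-Glo luminescence was read. Viability was expressed as percent of the on-plate vehicle control and analysed in Genedata Screener.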

MARIMO = tested on: MARIMO
How it was run: as §1

MOLM14 = tested on: MOLM14
How it was run: as §1

OCI-AML2 = tested on: OCI-AML2
How it was run: as §1

Structure (SMILES) | cell viability (K562; SRSF2 genotype: SRSF2 P95H/wt) | cell viability (K562; SRSF2 genotype: SRSF2 wt/wt) [%] | cell viability (MARIMO; SRSF2 genotype: SRSF2 P95H/wt) [%] | cell viability (MARIMO; SRSF2 genotype: SRSF2 wt/wt) [%] | cell viability (MOLM14; SRSF2 genotype: SRSF2 P95H/wt) [%] | cell viability (MOLM14; SRSF2 genotype: SRSF2 wt/wt) [%] | cell viability (OCI-AML2; SRSF2 genotype: P95H/wt) [%] | cell viability (OCI-AML2; SRSF2 genotype: wt/wt) [%]
N#C[C@H](O[C@@H]1O[C@H](CO[C@@H]2O[C@H](CO)[C@@H](O)[C@H](O)[C@H]2O)[C@@H](O)[C@H](O)[C@H]1O)c1ccccc1 [Amygdalin] | 104% and 107% | 102 | 104 | 107 | 106 | 108 | 107 | 95.3
C[C@@]12C[C@@H](c3ccoc3)OC(=O)[C@@H]1CC[C@]1(C)[C@H]2[C@@H]2C=C[C@@]1(O)C(=O)O2 [Columbin] | 104% and 96.4% | 102 | 99 | 106 | 108 | 100 | 104 | 103
Cc1c(N)nc(C(CC(N)=O)NCC(N)C(N)=O)nc1C(=O)NC(C(=O)NC(C)C(O)C(C)C(=O)NC(C(=O)NCCc1nc(-c2nc(C(=O)NCCC[S+](C)C)cs2)cs1)C(C)O)C(O[C@@H]1O[C@@H](CO)[C@@H](O)[C@H](O)[C@@H]1O[C@H]1O[C@H](CO)[C@@H](O)[C@H](OC(N)=O)[C@@H]1O)c1cnc[nH]1 (stereo partly drawn) [Bleomycin sulfate] | 95.9% and 107% | 69.7 | 7.26 | 8.15 | 53.4 | 21.6 | 27 | 36.8
C/C=C(\C)C(=O)N[C@@H](c1ccccc1)[C@@H](O)C(=O)O[C@H]1C[C@@]2(O)[C@@H](OC(=O)c3ccccc3)[C@@H]3[C@]4(OC(C)=O)CO[C@@H]4C[C@H](O)[C@@]3(C)C(=O)[C@H](OC(C)=O)C(=C1C)C2(C)C [Cephalomannine] | 22.2% and 39.2% | 31 | 7.43 | 5.47 | 9.27 | 2.7 | 7.08 | 10.9
ClCCN(Cc1ccccc1)Cc1ccccc1 [Dibenamine Hydrochloride] | 103% and 95.7% | 91.5 | 94.9 | 104 | 94.8 | 103 | 83.5 | 89.3
O=c1[nH]c2ccc(Cl)cc2c(N[C@@H]2CN3CCC2CC3)c1-c1nc2ccccc2[nH]1 | 2.58% and 2.45% | 0.48 | 0.55 | 0.36 | 0.07 | -0.01 | 0.04 | 0.75
CCN1CC2(OC(=O)c3ccccc3NC(C)=O)CCC(OC)C34C1C(CC23)C1(O)CC(OC)C2CC4C1(O)C2OC (stereo not drawn) [Lappaconitine] | 99.3% and 109% | 100 | 108 | 103 | 103 | 105 | 111 | 91.9
COc1cc(C(=O)O)cc(OC)c1OC [Gallic acid trimethyl ether] | 106% and 110% | 101 | 102 | 106 | 105 | 106 | 99.2 | 109
CC(=O)OC12COC1CC(O)C1(C)C(=O)C(O)C3=C(C)C(O)CC(O)(C(OC(=O)c4ccccc4)C21)C3(C)C (stereo not drawn) [10-DAB (10-Deacetylbaccatin)] | 103% and 110% | 103 | 109 | 108 | 111 | 105 | 105 | 98.3
CCC1(c2cccc(O)c2)CCCCN(C)C1 (stereo not drawn) [Meptazinol HCl] | 96.2% and 101% | 100 | 91 | 93.7 | 103 | 98.1 | 96.4 | 92.4
O=C(O[C@H]1C[C@H]2CC[C@@H](C1)[N+]21CCCC1)C(O)(c1ccccc1)c1ccccc1 [Trospium chloride (Sanctura)] | 98.8% and 100% | 95.7 | 101 | 102 | 99.4 | 102 | 102 | 102
CN1C2CC(O)CC1C1OC12 (stereo not drawn) [Scopine] | 100% and 97.1% | 95.5 | 101 | 103 | 97 | 100 | 93.6 | 106
CC[C@@H](C(N)=O)N1CCCC1=O [Levetiracetam] | 110% and 104% | 102 | 102 | 109 | 101 | 108 | 106 | 106
N#CC(C#N)=NNc1ccc(OC(F)(F)F)cc1 | 16.2% and 15.8% | 19.2 | 31.8 | 28 | 14.5 | 11.2 | 2.85 | 8.68
COc1cc2c(cc1OC)[C@@H](Cc1ccc(O)c(Oc3cc4c(cc3OC)CCN(C)[C@@H]4Cc3ccc(O)cc3)c1)N(C)CC2.[O-][Cl+3]([O-])([O-])O [Liensinine perchlorate] | 76.2% and 65.4% | 65.4 | 55.5 | 66.8 | 50.4 | 56.1 | 51.5 | 45
O=C(CC1NCCCC1O)Cn1cnc2cc(Br)c(Cl)cc2c1=O (stereo not drawn) [Halofuginone] | 6.09% and 15.2% | 11 | 8.89 | 3.03 | 0.77 | 0.52 | 0.78 | 5.46
C=C[C@H]1CN2CC[C@@]3(C(=O)Nc4ccccc43)[C@@H]2C[C@@H]1/C(=C\OC)C(=O)OC [Isocorynoxeine] | 81.8% and 92.6% | 82.3 | 77.4 | 72.7 | 84.4 | 79.5 | 88.2 | 83.3
Cl[TeH]1(Cl)(Cl)OCCO1.N | 86.8% and 76.3% | 75 | 78 | 83.5 | 71.3 | 74.3 | 76.1 | 84.1
N#CC=C1C=CC(O)C(O)C1OC1OC(CO)C(O)C(O)C1O (stereo not drawn) [Lithospermoside] | 89.9% and 83.2% | 84.3 | 86.5 | 97.5 | 87.4 | 91.7 | 95 | 116
O=Cc1ccccc1 [Benzoic aldehyde] | 98.9% and 98% | 95 | 86.4 | 91.5 | 93 | 92.4 | 85.4 | 88.3
C[C@]12CC[C@H]3[C@@H](CCC4=CC(=O)C=C[C@@]43C)[C@@H]1CC[C@@H]2O [Boldenone] | 99.7% and 103% | 110 | 101 | 104 | 105 | 110 | 113 | 111
